Screening data from PubChem BioAssay.
Hits are enriched below; roughly 1.4% of the tested compounds scored in any of these assays.
MmCpn inh – inhibitors of Methanococcus maripaludis chaperonin TRiC (MmCpn) | purified Mm-Cpn ATPase, ADP Transcreener TR-FRET | Potency, µM (highest dose often 76.9 µM), for inactives: at the top dose activity, negative = inhibition, usual class: inhibitors | hit rate 0.031% among 330,000; note: potency is the fitted concentration of half-maximal effect; % is set by controls: 0 for no effect and ±100 for the full control effect; nearly all actives have a fitted effect of over 80% in size
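Measured: ADP formation by purified Mm-CPN. Conditions: 25 nM protein, 10 uM ATP, Tris pH 7.4 with Mg2+, K+ and DTT, 37°C for 30 min. Detection: Transcreener HTRF after 30 min at room temperature.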
KCNH2 3.1 inh – blocks the human KCNH2 3.1 channel isoform. U2OS KCNH2 3.1, thallium flux FluxOr; active compounds read low. activity change, % (tested at about 1.8 µM). hit rate 0.95% among 340,000;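 active = maximum activity change below -70%; inconclusive = maximum activity change from -70% to -50%; inactive = maximum activity change above -50%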;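 note: thallium influx rate constant from kinetic fluorescence after stimulation buffer; % is set by controls: 0 for no effect and ±100 for the full control effect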
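Normalized rate constant (relative to positive and negative DMSO controls) derived from a 2 min kinetic fluorescence read after stimulation; U2OS cells expressing the 3.1 isoform via virus at 1.77 x 10^8 /mL.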
uPA generation – inhibitors of cell surface uPA generation; Potency, µM (highest dose often 38.3 µM), inactives show top-dose activity change, negative = inhibition, actives largely listed as inhibitors; cell surface uPA generation assay, qHTS; hit rate 0.31% among 330,000; active = well fitted inhibition curve with a large enough effect; inconclusive = small, poorly fitted or top-dose-only effect; inactive = no such curve, though single readings can be large or run the other way; tested in mouse RAW 264.7 cells; note: potency is the fitted concentration of half-maximal effect; % is set by controls: 0 for no effect and ±100 for the full control effect; nearly all actives have a fitted effect of over 55% in size
p53 reactivator – restores transcriptional activity of mutant p53 | hit rate 0.063% among 320,000 | Potency, µM (doses to about 92.2 µM), without a hit: top-dose activity change, positive = activation, most hits filed as activators | AID 504706 | H1299 p53-A138V BP100-luciferase reporter, luminescence, 24 h; note: potency is the fitted concentration of half-maximal effect; % of control where 0% means no effect; nearly all actives have a fitted effect of over 45% in size
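H1299 (p53-null), stable ts p53-A138V + BP100-Luc; 1000 cells/well, Opti-MEM/10% FBS; cpd 4 pt, 1:5; 24 h, 37 deg C, 5% CO2; detection reagent 10 min RT; luminescence.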
KCNH2 WT inh – inhibitors of human wildtype KCNH2 potassium channel | Q12809 | U2OS, BacMam KCNH2, thallium flux FluxOr; active compounds read low | activity change, % at 1.84 µM | hit rate 0.37% among 340,000;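 active = maximum activity change below -70%; inconclusive = maximum activity change between -70% and -50%; inactive = maximum activity change above -50%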; note: % is set by controls: 0 for no effect and ±100 for the full control effect
Target sequence (Q12809 whole entry, looked up): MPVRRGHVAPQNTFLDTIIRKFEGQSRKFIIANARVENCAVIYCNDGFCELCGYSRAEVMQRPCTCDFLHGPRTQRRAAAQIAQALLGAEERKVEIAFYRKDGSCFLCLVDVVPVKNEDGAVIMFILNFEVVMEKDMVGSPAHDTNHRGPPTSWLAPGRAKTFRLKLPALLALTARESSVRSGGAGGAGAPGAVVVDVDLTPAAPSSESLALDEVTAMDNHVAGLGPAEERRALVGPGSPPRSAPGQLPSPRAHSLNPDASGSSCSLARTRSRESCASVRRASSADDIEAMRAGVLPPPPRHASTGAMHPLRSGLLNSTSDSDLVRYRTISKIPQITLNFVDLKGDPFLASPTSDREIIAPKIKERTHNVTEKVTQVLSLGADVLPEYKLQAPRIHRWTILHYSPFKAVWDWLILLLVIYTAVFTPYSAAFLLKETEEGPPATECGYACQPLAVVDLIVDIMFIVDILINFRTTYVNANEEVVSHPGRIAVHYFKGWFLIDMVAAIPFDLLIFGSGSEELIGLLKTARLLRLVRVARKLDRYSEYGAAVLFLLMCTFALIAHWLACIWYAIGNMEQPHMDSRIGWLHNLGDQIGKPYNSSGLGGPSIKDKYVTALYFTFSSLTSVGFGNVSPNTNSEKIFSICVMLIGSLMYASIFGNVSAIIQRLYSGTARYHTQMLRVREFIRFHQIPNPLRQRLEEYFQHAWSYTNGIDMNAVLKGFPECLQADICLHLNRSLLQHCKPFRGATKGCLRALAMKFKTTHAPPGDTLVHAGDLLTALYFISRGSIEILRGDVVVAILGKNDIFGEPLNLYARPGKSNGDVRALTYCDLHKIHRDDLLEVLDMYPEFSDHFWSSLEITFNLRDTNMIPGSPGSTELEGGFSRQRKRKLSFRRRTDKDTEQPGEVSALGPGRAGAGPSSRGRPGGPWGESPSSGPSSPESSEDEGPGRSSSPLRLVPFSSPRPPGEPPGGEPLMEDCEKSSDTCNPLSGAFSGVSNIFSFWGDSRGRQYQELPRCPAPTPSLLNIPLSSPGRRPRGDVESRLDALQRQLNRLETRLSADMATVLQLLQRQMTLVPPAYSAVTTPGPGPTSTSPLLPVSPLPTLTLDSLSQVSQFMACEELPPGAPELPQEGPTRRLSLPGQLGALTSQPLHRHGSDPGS
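U2OS cells transduced with wild-type KCNH2 virus are loaded with FluxOr dye for 45 min, and thallium flux is measured in kinetic reads before and after stimulation buffer. Rate constants are normalized to DMSO controls.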
S-ASM inh – human S-ASM enzyme inhibition. placental ASM, HMU-PC fluorogenic substrate, 60 min. Potency, µM (series often up to 57.5 µM), inactives show top-dose activity change, negative = inhibition, actives largely listed as inhibitors. hit rate 0.006% among 340,000. AID 504937; note: potency is the fitted concentration of half-maximal effect
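Human placenta-derived ASM preincubated with compound 10 min at room temperature, then reacted with 9 uM (final) fluorogenic HMU-PC substrate for 60 min at 37 C. Stop solution raises pH to 10; fluorescence read at Ex 386/Em 447 nm.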
Starred values were filed as active, the others as inactive; i = inactive; u = inconclusive; x = no result given. Unless noted, calls come from the whole dose curve; as a rule, active = well fitted curve in the direction sought with a large enough effect; inconclusive = small, poorly fitted or top-dose-only effect, or another doubt; inactive = no such curve, though single readings can be large; an effect the other way counts as inactive or inconclusive.

SMILES | MmCpn inh | KCNH2 3.1 inh | uPA generation | p53 reactivator | KCNH2 WT inh | S-ASM inh
CSCCC(NC(=O)c1ccccc1Cl)C(=O)NCCOc1ccc(C)cc1 (stereo not given) | x | -14 | x | x | -4 | x
CC(C)CCn1cnc2c1c(=O)[nH]c(=O)n2Cc1ccccc1 | 0% | -8 | -6% | -3% | 7 | -2%
COc1cc(OC)cc(-c2c(-c3cccs3)c3cc(-c4ccc5c(c4)OCCO5)ccc3n2C)c1 | u | x | 16% | 13% | x | 31%
COc1cccc(O)c1CN1CCC(C(=O)Nc2ccc(-c3cccc(C)c3)cc2)CC1 | -3% | -99* | -16% | x | -42 | u
CCCCCCCN1C(Nc2ccccc2)=NC[C@@H]1Cc1ccccc1 | 1% | -109* | u | 5% | -30 | -1%
COc1ccc(CNC(=O)CCCn2ncn3c(cc4occc43)c2=O)cc1 | 0% | -114* | -5% | 0% | 2 | -2%
Cc1cc2[nH]c(=O)c(=O)[nH]c2cc1S(=O)(=O)N1CCN(c2cccc(C(F)(F)F)c2)CC1 | 1% | -1 | 17% | -5% | 0 | 20µM*
C[C@H](NC(=O)c1ncn2c1C(=O)NC[C@@H]2C)C(=O)OC(C)(C)C | x | -8 | x | x | -12 | x
CN(C(=O)c1ccccc1C(=O)OCC(=O)Nc1cccc(Br)c1)c1ccccc1 | 0% | -14 | -7% | -16% | -39 | -6%
N#CC(C#N)=C1C=CC=CN1/C(=C\c1ccco1)C(=O)c1ccc(Cl)cc1 | u | -86* | -6% | -28% | 8 | -5%
Cc1ccccc1-c1nc(SCc2cccnc2)c2c(=O)n(C)c(=O)n(C)c2n1 | 2% | -5 | 12% | 4% | -256* | -1%
Cc1onc(-c2ccccc2Cl)c1C(=O)N1CCN(c2cccc(Cl)c2)CC1 | 1% | 12 | 2.2µM* | 0% | 1 | -12%
CN(c1ccc(C(=O)COC(=O)C2CC2)cc1)S(C)(=O)=O | -5% | -8 | -6% | 35µM* | 3 | 0%
Fc1ccc(C2N(c3ccccc3)C(=S)N3CCCN23)cc1 (stereo not given) | 0% | -100* | -4% | 3% | -110* | -3%
O=C(NNC(=O)c1ccc2ccccc2c1O)NC1CCCCC1 | -5% | -10 | 3% | 23% | -88* | 191%
Cc1cc(CN2CCN(CC(=O)Nc3cc(Cl)ccc3-n3cncn3)CC2)no1 | 0% | -12 | 16% | -5% | -8 | 4%
CCOC(=O)C1(Cc2cccc(OC)c2)CCN(Cc2ccc(C)s2)CC1 | 3% | -76* | -9% | 0% | u | 2%
COc1ccc(C(=O)Nc2ccc(NC(=O)c3cccs3)cc2)cc1[N+](=O)[O-] | -1% | -1 | 0% | 3% | 3 | -4%
CCN1CCN(CCNC(=O)Nc2ccc([N+](=O)[O-])cc2)CC1 | 1% | -15 | 0% | 0% | -10 | -3%
COc1ccc(/C=N/Nc2nc(C(=O)O)cs2)cc1 | -1% | 5 | 3% | u | -6 | 1%
CC(C)C1C(=O)N(Cc2cn(CCC3OCCCO3)nn2)CCS(=O)(=O)N1Cc1ccc(-c2ccc(F)nc2)cc1 (stereo not given) | x | 1 | x | x | 3 | x
Cc1ccnc(NC(=O)CCC(=O)N(CC(=O)NC(C)(C)C)c2ccc(F)c(Cl)c2)c1 | 2% | -87* | 1% | 3% | -3 | 3%
CCSc1nc2ccccc2c(=O)n1C1CCOC(C)(C)C1 (stereo not given) | 2% | -91* | -3% | -2% | -3 | -1%
COC(=O)C(C)N1C(=O)S/C(=C\c2ccc(-c3ccc(C(=O)O)cc3C)o2)C1=O (stereo not given) | 1% | 2 | 2% | 14% | 4 | 29%
CC(C)(C)OC(=O)CNC(=O)c1nc[nH]c1C(=O)N1CCc2ccccc2C1 | -1% | -71* | -10% | x | 7 | 0%
COc1cccc(/C=N/NC(=O)c2c(C)nc3ccc(Br)cn23)c1O | 0% | 7 | 4.5µM* | u | 2 | -8%
CCCCN(C(=O)COC(=O)CSc1ccc([N+](=O)[O-])cc1)c1c(N)n(CCC)c(=O)[nH]c1=O | 0% | -115* | 3% | 3% | -3 | 4%
Clc1ccc(-n2ncc3c(NCC4CCCO4)ncnc32)cc1 (stereo not given) | 0% | 18 | 10µM* | u | 9 | -4%
